Results as given in PubChem BioAssay AID602373 (National Center for Advancing Translational Sciences (NCATS), 2012).
Inconclusive results are not listed. Where a call stands in place of a potency, no number is given. Calls of active or inactive are those of the source. The call rests on the fitted dose curve; in most records, active means well fitted inhibition curve with a large enough effect; inconclusive means small, poorly fitted or top-dose-only effect; inactive means no such curve, though single readings can be large or run the other way.

Assay: qHTS Assay for Inhibitors of Bacillus subtilis Sfp phosphopantetheinyl transferase (PPTase): Hepg2 Assay
Settings: HepG2 cytotoxicity counter-screen; series mostly up to 46.1 µM
Description: The covalent attachment of a phosphopantetheinyl (4'-PP) arm to a variety of synthases and other proteins is a key posttranslational protein modification. The 4'-PP is installed on the proteins post-translationally from coenzyme A (CoA) on a conserved serine residue by action of phosphopantetheinyl transferase (PPTase) enzymes. Phosphopantetheinylation is essential for synthase activity, and removal of the PPTase gene precludes natural product synthesis in microorganisms, or in the case of fatty acid biosynthesis, renders the organism unviable. PPTase enzymes belong to a distinct structural superfamily. Within bacteria, these enzymes are grouped into two classes based upon primary structure, the AcpS-Type and Sfp-Type PPTases.
Sfp-type PPTases, corresponding to an activator of surfactin production in Bacillus subtilis, are responsible for modifying type I polyketide and nonribosomal peptide synthases of prokaryotes. Sfp-type PPTases are responsible for the activation of a variety of pathogen-associated virulence factors. Among these compounds are toxins such as mycolactone from Mycobacterium ulcerans, siderophores such as vibriobactin from Vibrio cholerae or mycobactin from Mycobacterium tuberculosis, as well as the mycolic acids which form the waxy cell wall of Mycobacteria. The biosyntheses of these natural products are considered attractive targets for drug design.
In search of small molecule Sfp-PPTase inhibitors, a fluorescence quenching assay was developed for detection of Bacillus subtilis Sfp-PPTase enzymatic activity in a miniaturized high-throughput format. The consensus ybbr acceptor peptide […] was N-terminally labeled with Black Hole Quencher-2 (BHQ-2) and used in combination with rhodamine-labeled coenzyme A as a co-substrate.
Phosphopantetheinyl transfer is a process essential to cellular viability and maintenance in all forms of life. Cell-permeable and stable compounds acting as PPTase inhibitors are anticipated to be growth inhibitory agents. This assay sought to assess the toxicity of test compounds in the HepG2 hepatocarcinoma cells; a human cell line whose use additionally determines the toxicity of test article metabolites.
NIH Chemical Genomics Center [NCGC]
NIH Molecular Libraries Probe Centers Network [MLPCN]
Assay Submitter (PI): Michale Burkart, University of California, San Diego
Test compounds' toxicity was assessed by measuring cellular ATP content using a luciferase-coupled ATP quantitation assay (CellTiter-Glo; Promega, Madison, WI). In this assay, luminescent signal is proportional to amount of ATP, and thus to the number of metabolically competent cells. Briefly, Hepg2 cell suspension (5 uL, 4 x 10^5 cells/mL) was dispensed into 1,536-well tissue-culture treated white/solid bottom assay plates (Greiner Bio-One North America, Monroe, NC) using a Flying Reagent Dispenser (Aurora Discovery, Carlsbad, CA). Cells were incubated at 37 deg C for 6 hr to allow for cell attachment, followed by addition of compounds via pin tool (Kalypsys, San Diego, CA). After compound addition, plates were incubated for 48 hr at 37 deg C. At the end of the incubation period, CellTiter-Glo reagent (5 uL) was added, plates were incubated at room temperature in the dark for 30 min, and the luminescence intensity of each well was determined using a ViewLux plate reader (PerkinElmer, Shelton, CT). The positive control was 92 uM and 41 uM of tetra-N-Octylammonium bromide, and the negative control was DMSO.

Row | Compound | Potency
1 | Cc1cc(C)nc(NC(=S)N2CCN(c3nccs3)CC2)c1 | inactive
2 | CC(=O)c1ccc(N2CCN(C(=S)Nc3cc(C)ccn3)CC2)cc1 | inactive
3 | CC(Cc1ccccc1)C(=O)Nc1ccc(Cl)cc1C(=O)O (stereo not given) | inactive
4 | Cc1cc(C)nc(NC(=S)N2CCN(c3ccc(Cl)c(Cl)c3Cl)CC2)c1 | inactive
5 | Cc1cc(C)nc(NC(=S)N2CCN(c3ccc(Cl)cc3F)CC2)c1 | inactive
6 | FC(F)(F)c1cccc(N2CCN(C(=S)Nc3cc4ccccc4cn3)CC2)c1 | inactive
7 | Cc1ccc(N2CCN(C(=S)Nc3cc(C)ccn3)CC2)cc1 | inactive
8 | Cc1ccnc(NC(=S)N2CCN(c3cccc(C(F)(F)F)c3)C[C@@H]2C)c1 | inactive
9 | Cc1cc(C)nc(NC(=S)N2CCN(Cc3cccc4ccccc34)CC2)c1 | inactive
10 | COc1ccnc(NC(=S)N2CCN(c3cccc(Cl)c3Cl)CC2)c1 | inactive
11 | Cc1cc(C)nc(NC(=S)N2CCN(c3noc4ccccc34)CC2)c1 | inactive
12 | CN(C)c1ccc2nc(NC(=S)N3CCN(c4cccc(C(F)(F)F)c4)CC3)sc2c1 | 8.88 µM (active)
13 | COc1cccc(NC(=S)N2CCN(c3ccc(Cl)c(Cl)c3)CC2)n1 | inactive
14 | Cc1cc(C)nc(NC(=S)N2CCN(c3nncs3)CC2)c1 | inactive
15 | Cc1cc(C)nc(NC(=S)N2CCN(c3ccsc3)CC2)c1 | inactive
16 | FC(F)(F)c1cccc(N2CCN(C(=S)Nc3cnccn3)CC2)c1 | inactive
17 | COc1cccc(NC(=S)N2CCN(c3ccccc3C(F)(F)F)CC2)n1 | inactive
18 | Cc1cc(C)nc(NC(=S)N2CCN(c3ccc(N4CCCC4)nn3)CC2)c1 | inactive
19 | Cc1ccnc(NC(=S)NC2CN(c3cccc(C(F)(F)F)c3)C2)c1 | 25 µM (active)
20 | Cc1cc(C)nc(NC(=S)N2CCN(c3nsc4ccccc34)CC2)c1 | inactive

Row | Compound | Potency
21 | Cc1cc(C)nc(NC(=S)N2CCN(c3ncnc4sccc34)CC2)c1 | 15.8 µM (active)
22 | Cc1cc(C)nc(NC(=S)N2CCN(c3ccc4ncccc4c3[N+](=O)[O-])CC2)c1 | inactive
23 | Cc1cc(C)nc(NC(=S)N2CCN(c3ccc(Cl)cc3C(F)(F)F)CC2)c1 | inactive
24 | Cc1ccnc(N=C(N)N2CCN(c3cccc(C(F)(F)F)c3)CC2)c1 | 28.1 µM (active)
25 | Cc1cc(C)nc(NC(=S)N2CCN(c3ccc(Cl)nn3)CC2)c1 | inactive
26 | Cc1ccnc(NC(=S)N2CCCN(c3cccc(C(F)(F)F)c3)CC2)c1 | 25 µM (active)
27 | FC(F)(F)c1cccc(N2CCN(C(=S)Nc3nccc4ccccc34)CC2)c1 | inactive
28 | S=C(Nc1cc(Cl)ccn1)N1CCN(c2cc(Cl)cc(Cl)c2)CC1 | 9.96 µM (active)
29 | Cc1cc(C)nc(NC(=S)N2CCN(c3ccc4c(c3)OCO4)CC2)c1 | inactive
30 | CC(=O)N1CCN(C(=S)Nc2cc(C)ccn2)CC1 | inactive
31 | COc1cccc(NC(=S)N2CCN(c3cccc(C(F)(F)F)c3)CC2)n1 | 28.1 µM (active)
32 | Cc1cc(C)nc(NC(=S)N2CCN(c3ccncc3)CC2)c1 | inactive
33 | Cc1ccnc(NC(=O)N2CCN(c3cccc(C(F)(F)F)c3)CC2)c1 | 6.28 µM (active)
34 | Cc1ccnc(NC(=S)N2CCN(c3cc(C(F)(F)F)cc(C(F)(F)F)c3)CC2)c1 | 7.91 µM (active)
35 | COc1cccc(NC(=S)N2CCN(c3cccc(Cl)c3Cl)CC2)n1 | inactive
36 | Cc1cc(C)nc(NC(=S)N2CCN(c3cc(F)cc(F)c3)CC2)c1 | inactive
37 | Cc1cc(C)nc(NC(=S)N2CCN(c3cccc(S(C)(=O)=O)c3)CC2)c1 | inactive
38 | COc1cccc(NC(=S)N2CCN(c3ccc(C(F)(F)F)cc3[N+](=O)[O-])CC2)n1 | inactive
39 | Cc1cc(C)nc(NC(=S)N2CCN(c3ccc4occc4c3)CC2)c1 | inactive
40 | Cc1cc(C)nc(NC(=S)N2CCN(c3ccc4nncn4c3)CC2)c1 | inactive
